The panel holds about 83,000 compounds, 20% with a hit somewhere; the sample as a whole holds those more often.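 Plates (96-well) were seeded with cells, treated with compound at one concentration, and incubated for 48 hours before percent growth was determined.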 Unmarked numbers belong to inactive results. Activity calls are given as the source filed them. Rule for the calls: active = growth percent below 10; inactive = the rest.
Columns and labels:
Assay in all cases: NCI-60 one-dose screen, 48 h (100 = growth as untreated, 0 = no growth, -100 = all killed)
Settings in all cases: 10 µM
NCI-H23 lung = test system: NCI-H23 lung
NCI-H226 lung = test system: NCI-H226 lung
NCI-H322M lung = test system: NCI-H322M lung
HOP-62 NSCLC = test system: HOP-62 NSCLC
NCI-H460 lung = test system: NCI-H460 lung
HOP-92 NSCLC = test system: HOP-92 NSCLC
A549/ATCC NSCLC = test system: A549/ATCC NSCLC
COLO 205 colon = test system: COLO 205 colon
DU-145 prostate = test system: DU-145 prostate
K-562 leukemia = test system: K-562 leukemia
MALME-3M melanoma = test system: MALME-3M melanoma
MDA-MB-231 breast = test system: MDA-MB-231 breast
RXF 393 renal = test system: RXF 393 renal
SF-268 CNS = test system: SF-268 CNS
SF-295 CNS = test system: SF-295 CNS
SF-539 CNS = test system: SF-539 CNS
UACC-257 melanoma = test system: UACC-257 melanoma
786-0 renal = test system: 786-0 renal
M14 melanoma = test system: M14 melanoma
NCI-H522 lung = test system: NCI-H522 lung

Row | SMILES | growth (NCI-H23 lung) | growth (NCI-H226 lung) | growth (NCI-H322M lung) | growth (HOP-62 NSCLC) | growth (NCI-H460 lung) | growth (HOP-92 NSCLC) | growth (A549/ATCC NSCLC) | growth (COLO 205 colon) | growth (DU-145 prostate) | growth (K-562 leukemia) | growth (MALME-3M melanoma) | growth (MDA-MB-231 breast) | growth (RXF 393 renal) | growth (SF-268 CNS) | growth (SF-295 CNS) | growth (SF-539 CNS) | growth (UACC-257 melanoma) | growth (786-0 renal) | growth (M14 melanoma) | growth (NCI-H522 lung)
1 | COc1ncnc2c1cnn2C | 106% | 106% | 116% | 94.4% | 106% | 99.9% | 105% | 104% | 111% | 115% | 126% | 100% | 114% | 101% | 112% | 96.8% | 106% | – | – | –
2 | N#CC(=Nc1cccc(F)c1)C1=C(O)c2ccccc2C1=O | 94.8% | 79.6% | 96.3% | 88.4% | 102% | 63.8% | 95.6% | 96% | 105% | 84.4% | 87.1% | 84.5% | 88.9% | 96.5% | 82% | 95.6% | – | 97.5% | 98.2% | –
3 | CC1NC(=O)NC1CCCCCC(=O)O (stereo not drawn) | 100% | 103% | 132% | 104% | 111% | 72.9% | 94.9% | 110% | 108% | 125% | 106% | 91.4% | 105% | 96.5% | – | 105% | 86.6% | – | 95% | –
4 | Oc1ccccc1O | 97.7% | 102% | 91.2% | 95.9% | 100% | 90.5% | 78.1% | 93.8% | 106% | 112% | 138% | 63.9% | 94.4% | 87.2% | 136% | 84.1% | 87.7% | – | – | –
5 | CCOC(=O)Nc1nn[nH]n1 | 102% | 107% | 129% | 113% | 99.9% | 97.3% | 103% | 107% | 108% | 110% | – | 104% | 105% | 100% | 106% | 97.7% | 116% | 105% | 95.3% | –
6 | CCCCCCCO | 106% | 94.7% | 92.6% | 98.8% | 110% | 88.7% | 102% | 118% | 114% | 106% | – | 104% | 97.3% | 125% | – | 89.5% | 93.5% | 110% | 98.5% | –
7 | O=[N+]([O-])c1ccccc1S(=O)c1ccccc1[N+](=O)[O-] | 95.9% | 111% | 95.5% | 108% | 105% | 76.2% | 101% | 106% | 106% | 47.9% | 90.4% | 74% | 111% | 88.1% | 79% | 113% | – | 111% | 95.9% | –
8 | C[C@]12CC[C@@H]3c4ccc(OCC(=O)O)cc4CC[C@H]3[C@@H]1CCC2=O | 94.2% | 95.7% | 98% | 75% | 101% | 92.1% | 93.3% | 105% | 109% | 78.7% | – | 101% | 115% | 91% | 111% | 97.5% | 93.4% | 102% | 97.2% | –
9 | COc1ccccc1N1CCN(C(=S)Nc2ccccc2)CC1 | 92.8% | 99.4% | 93.2% | 89.7% | 102% | 80.9% | 99.7% | 97.4% | 100% | 81.8% | 97.3% | 101% | 100% | 99.3% | – | 106% | – | 96.3% | 100% | –
10 | CC(=O)OC(OC(C)=O)C1CCCO1 (stereo not drawn) | 97.4% | 103% | 114% | 99.2% | 109% | 94.1% | 101% | 105% | 112% | 135% | 112% | 91.8% | 115% | 97.8% | 112% | 100% | 98% | – | – | –
11 | CC(C)C1CCCCC1O (stereo not drawn) | 95.4% | 112% | 124% | 102% | 109% | 101% | 102% | 108% | 113% | 164% | 117% | 99.4% | 112% | 99.5% | 111% | 101% | 101% | – | – | –
12 | O=C(Cc1ccc(OCc2ccccc2)cc1)NCc1ccc2c(c1)OCO2 | 78.3% | 99.6% | 80.8% | 77.9% | 28.7% | 86.8% | 58.2% | 85.5% | 84.6% | 27.6% | 46.6% | 82.8% | 105% | 68.9% | -16.6% (active) | 93.7% | – | 88.7% | 61.9% | –
13 | OCCN1CCOCC1 | 115% | 112% | 125% | 104% | 104% | 115% | 104% | 119% | 124% | 114% | 114% | 113% | 119% | 117% | 110% | 111% | 99.7% | – | – | –
14 | C=CCNc1ccccc1 | 102% | 103% | 106% | 86.9% | 108% | 88.5% | 101% | 112% | 122% | 113% | 124% | 86.7% | 113% | 104% | 138% | 104% | 102% | – | – | –
15 | C=CCNc1nnc(C)s1 | 98.1% | 99.8% | 96.7% | 98.8% | 115% | 83% | 116% | 122% | 118% | 106% | 106% | 102% | – | 119% | 115% | 99.9% | – | 94.9% | 103% | –
16 | CCc1nn(Cc2ccccc2)c2nc(C)c(CCc3ccccc3)c(Cl)c12 | 101% | 90.7% | 79.5% | 104% | 90.8% | 9.07% (active) | – | 110% | 102% | 61.1% | 75.5% | 99.7% | – | 106% | 85.1% | 86.7% | – | 85% | 100% | –
17 | CCCCC(O)c1ccccc1 (stereo not drawn) | 96.5% | 97.2% | 101% | 110% | 105% | – | 100% | 105% | 108% | 94% | 102% | 116% | 107% | 98.6% | 104% | 106% | 101% | 104% | 109% | 108%
18 | Cc1ccc(C(=O)N/N=C/c2ccc3c(c2)OCO3)cc1 | 91% | 101% | 98.8% | 97.5% | 96.6% | – | 97.7% | 113% | 112% | 73.3% | 108% | 90.5% | 102% | 96% | 115% | 103% | 115% | 99.8% | 93% | 80.9%
19 | COc1cc(C2NC(=O)C(C#N)=C(Nc3cccc(C)c3)S2)ccc1O (stereo not drawn) | 103% | 104% | 106% | 98.1% | 99.5% | – | 32.5% | 119% | 122% | 93.8% | 108% | 99.2% | 103% | 109% | 101% | 90.4% | -2.62% (active) | 105% | 101% | 47.5%
